# GCN5L2 inh – inhibitors of human GCN5L2 histone acetyltransferase | Potency, µM (series often up to 58.9 µM), for the others: top-dose activity change, negative = inhibition, hits mostly inhibitors | actives 0.21% (n = 390,000) | GCN5L2 HAT assay, ThioGlo1 CoA-SH fluorescence; note: potency is the fitted concentration of half-maximal effect
#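 Fluorescence readout, Ex340nm/Em540nm: ThioGlo1 (50uM final) reacts with free CoA thiol released as 20nM GCN5L2 acetylates H3(1-25) peptide (75uM) using acetyl-CoA (70uM). Compound and enzyme sat 15 min beforehand; 20 min room-temperature reaction.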
# TrxR1 substrate – is turned over as a substrate by rat TrxR1. purified TrxR1 substrate turnover, NADPH consumption readout. Potency, µM (doses to about 114 µM), for inactives: top-dose activity change, negative = substrate turnover. actives 0.01% (n = 390,000). AID 588456; note: potency is the fitted concentration of half-maximal effect; nearly all actives have a fitted effect of over 50% in size
#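 Rat TrxR1, dispensed at 90 nM, was prereduced with 400 uM NADPH (final) for 5 min at ~22 deg C, then incubated with compound 15 min before 400 uM selenite. A first-read NADPH fluorescence drop versus no-compound background flagged substrates.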
# Giardia kill – kills Giardia lamblia; Giardia lamblia trophozoite viability; activity change, % at 7.66 µM, hits read low; AID 540267; actives 0.15% (n = 340,000); in the data active = activity change below about -80%; inconclusive = between about -30% and that limit;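 note: parasites exposed to compound for two days anaerobically before the ATP read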
#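 Viability, read as ATP luminescence: trophozoites at 100 cells/well, compound added, 48 hrs anaerobic at 37 deg C, then 15-30 min room-temperature development before reading.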
# Pin1 inh – inhibitors of human Pin1 | Pin1 FP peptide displacement, HiFluor488, 10 min | Q13526 | Potency, µM (top dose mostly 115 µM), for inactives: at the top dose activity, negative = inhibition, usual class: inhibitors | actives 0.009% (n = 390,000); active = well fitted inhibition curve with a large enough effect in the polarisation, with a control signal flat, not every such curve was filed as active; inconclusive = small, poorly fitted or top-dose-only effect, or effect the other way, or a change in a side signal; inactive = no such curve, though single readings can be large or run the other way; the % refers to the polarisation; note: potency is the fitted concentration of half-maximal effect
# Target sequence (Q13526 whole entry, looked up): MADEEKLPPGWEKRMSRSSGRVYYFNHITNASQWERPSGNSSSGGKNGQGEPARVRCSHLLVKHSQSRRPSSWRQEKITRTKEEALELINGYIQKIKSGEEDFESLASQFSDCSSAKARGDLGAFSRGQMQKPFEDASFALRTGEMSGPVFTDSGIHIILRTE
# GALK inhibitor – galactokinase (human) inhibition. P51570. Purified GALK, Kinase-Glo residual ATP luminescence. Potency, µM (doses to about 57.5 µM), inactives show at the top dose activity change, negative = inhibition, actives largely listed as inhibitors. actives 0.007% (n = 270,000). AID 1868; note: potency is the fitted concentration of half-maximal effect
# Target sequence (P51570 whole entry, looked up): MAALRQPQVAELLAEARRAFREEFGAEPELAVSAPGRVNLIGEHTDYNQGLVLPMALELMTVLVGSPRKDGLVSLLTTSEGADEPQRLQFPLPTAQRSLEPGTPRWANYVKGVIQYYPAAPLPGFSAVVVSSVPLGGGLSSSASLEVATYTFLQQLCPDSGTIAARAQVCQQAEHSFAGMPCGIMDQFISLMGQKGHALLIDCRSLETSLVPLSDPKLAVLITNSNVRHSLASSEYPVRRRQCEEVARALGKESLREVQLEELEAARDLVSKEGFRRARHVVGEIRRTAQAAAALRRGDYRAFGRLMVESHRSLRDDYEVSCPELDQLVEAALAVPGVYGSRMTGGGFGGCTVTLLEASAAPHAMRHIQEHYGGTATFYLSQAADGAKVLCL
#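 Quantitative HTS: GALK 5 nM, ATP 35 uM, galactose 100 uM, 1 h room temperature, then luciferase-based ATP detection.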
# TrxR1 inh – inhibitors of rat thioredoxin reductase 1. O89049. recombinant rTrxR1, NADPH fluorescence consumption, selenite substrate. Potency, µM (top dose mostly 114 µM), without a hit: top-dose activity change, negative = inhibition, most hits filed as inhibitors. actives 1% (n = 390,000); note: potency is the fitted concentration of half-maximal effect; nearly all actives have a fitted effect of over 65% in size
#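 Rat TrxR1 (90 nM in the dispensed reagent) was pre-reduced with 400 uM NADPH for 5 min at room temperature, then incubated with compound for 15 min. After 400 uM selenite was added, NADPH fluorescence (Ex 340/Em 450 nm) was followed for 8 min.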
# An asterisk follows results filed as active; i = inactive; ? = inconclusive; . = not tested or not shown; ! = not active in a repeat; [ ] = another dose, or the depositor's remark. Only some compounds are listed: those with a hit (about 1.3% of all), similar ones and a draw of the others. Unless noted, calls come from the whole dose curve; as a rule, active = well fitted curve in the direction sought with a large enough effect; inconclusive = small, poorly fitted or top-dose-only effect, or another doubt; inactive = no such curve, though single readings can be large; an effect the other way counts as inactive or inconclusive. % is set by controls: 0 for no effect and ±100 for the full control effect.
SMILES,GCN5L2 inh,TrxR1 substrate,Giardia kill,Pin1 inh,GALK inhibitor,TrxR1 inh
CN(C)[C@@H]1C(=O)C(C(=O)NCN2CCCC2)=C(O)[C@@]2(O)C(=O)C3=C(O)c4c(O)cccc4[C@@](C)(O)C3CC12 (stereo not given in full),6.3µM*,.,.,.,-2%,.
O=C(c1ccco1)N1CCc2ccccc21,-3%,2%,-19,-2%,1%,12%
Cc1ccccc1/C=C/C(=O)c1ccc([N+](=O)[O-])o1,-9%,-10%,10,0%,.,3.5µM*
O=c1ccc2ccc(O)cc2o1,?,i,6,-10%,.,79µM*
O=C(CSc1n[nH]c(=O)n1Cc1ccccc1)Nc1ccc(N2CCOCC2)cc1,-16%,-10%,-13,4%,.,-3%
O=S1(=O)N=C(OCc2ccccc2)c2ccccc21,.,.,.,-1%,.,.
CCOc1ccc(NC(=O)c2nc(S(=O)(=O)Cc3ccccc3)ncc2Cl)cc1,.,-3%,.,.,.,2.2µM*
CCOC(=O)C(=O)N1CCC(Cc2ccccc2)CC1,-7%,5%[57.1 µM],13,-1%,1%,31%[57.1 µM]
Cc1ccc(NNS(=O)(=O)c2ccc(C)cc2)cc1,35µM*,-6%,-2,4%,-1%,-73%
COc1cc(C2Nc3ccccc3C(=O)N2Cc2ccccc2)ccc1OCc1ccc(NC(C)=O)cc1 (stereo not given),.,.,.,-4%,.,.
COc1ccc(C)cc1S(=O)(=O)N1CCCC(C(=O)NCc2ccccn2)C1 (stereo not given),-6%,1%,10,3%,-3%,7%
Brc1cccc[n+]1CCC[n+]1ccccc1Br,.,-12%,.,.,.,6.3µM*
COC(=O)C1=C(C)N(CCc2ccccc2)C(=O)/C1=C\c1ccco1,-11%,-7%,-8,3%,1%,?
Cc1nn(C(=O)c2ccccc2F)c(C)c1S(=O)(=O)N1CCOCC1,-17%,3%[57.1 µM],.,-17%,.,-9%[57.1 µM]
O=C(Nc1nc2ccccc2[nH]1)c1ccccc1F,?,0%,-89*,-1%,15%,6%
O=C(c1ccccc1NS(=O)(=O)c1ccc([N+](=O)[O-])cc1[N+](=O)[O-])N1O[C@@H]2C=C[C@H]1C2,-4%,0%,-8,.,.,3.2µM*
CC(=C\C(=O)O)/C(=C/c1ccc(C)o1)C(=O)O,-1%,-5%,6,?,.,71µM*
C=C(C)CSc1cc(C)c(C#N)c2nc3ccccc3n12,?,35%,-15,3%,-3%,11µM*
COc1ccc(C2Nc3ccccc3C(=O)N2Cc2ccccc2)cc1Oc1ccc(NC(C)=O)cc1 (stereo not given),.,.,.,13%,.,.
CCOC(=O)c1cc(C)sc1/N=C/C1=C(O)CCCC1=O,1%,3%,-18,-5%,0%,20µM*
Cc1cccc(/C=C/C(=O)c2ccc([N+](=O)[O-])o2)c1,?,1%,?,-2%,.,1.3µM*
COc1cccc(C2c3c(ncn(-c4cccc(Cl)c4)c3=N)Oc3ccc4ccccc4c32)c1 (stereo not given),.,.,.,40%,.,.
COC(=O)CSc1ncnc2c1sc1nc(-c3ccco3)c3c(c12)CC(C)(C)OC3,-19%,.,.,.,-1%,.
CCNC(=O)N1CCN(/[N+]([O-])=N/Oc2ccc([N+](=O)[O-])cc2[N+](=O)[O-])CC1,.,-7%,.,.,.,14µM*
COc1ccc(NC(=S)NC(NC(=O)c2ccccc2Cl)C(Cl)(Cl)Cl)c([N+](=O)[O-])c1 (stereo not given),-6%,3%,-3,-2%,-2%,-25%
SMILES,GCN5L2 inh,TrxR1 substrate,Giardia kill,Pin1 inh,GALK inhibitor,TrxR1 inh
CCn1cnc2c(Nc3ccc(CCC(=O)N=C(N)N)cc3)nc(C#N)nc21,.,.,.,7%,.,.
Cc1cccc([S+](=O)([O-])NC2CCN(C#N)CC2)c1,.,.,.,0%,.,.
CCC(C(=O)Nc1ccccc1C(=O)OC)n1c(C)c2cnn(-c3ccccc3)c(=O)c2c1C (stereo not given),-13%,0%,.,?,.,17%
CCc1ccc(C(=O)Nc2nc3ccccc3[nH]2)cc1,-1%,5%,-94*,-2%,6%,25%
CC(=O)c1sc(NC(=O)C2(F)C(F)(F)C(F)(F)C(F)(F)C(F)(F)C2(F)F)nc1C,-9%,?,0,0%,2%,35µM*
C#CCOCCOCCOCCNc1nc(N2CCN(C(=O)CCCCCCCCCCNC(=O)Cn3cc(CCCCCN)nn3)CC2)nc(N2CCN(C(=O)CCCCCCCCCCNC(=O)Cn3cc(CCCCCN)nn3)CC2)n1,-10%,4%,1,11%,.,11µM*
CCCCNC1=CC(=O)C(=O)c2ccccc21,-5%,-9%,3,-2%,-1%,17%
O=C(NC1CCCC1)c1c[nH]c2ccc(S(=O)(=O)Nc3cccc(C(F)(F)F)c3)cc2c1=O,-16%,-11%,.,-2%,.,4%
Cn1c(N)c(C(=O)CCl)c(=O)n(Cc2ccccc2)c1=O,-5%,10%[57.1 µM],26,3%,.,13µM*
CCOC(=O)c1c(-c2ccc(C)o2)csc1NC(=S)NC(=O)N(C)C,-9%,-2%,-1,-5%,4%,11µM*
CCc1ccc2[nH]c(=O)c(C3C(C#N)=C(N)Oc4c3ccc3cccnc43)cc2c1 (stereo not given),-7%,12%,40,?,0%,45µM*
CC1(C)Cc2nc3oc4c(=S)nc[nH]c4c3cc2CO1,2%,-8%,4,12%,3%,11µM*
Cc1ccc(S(=O)(=O)c2cc3c(=O)n4ccccc4nc3n(Cc3ccco3)c2=N)cc1C,16µM*,17%,3,?,-1%,-10%
CN(C)CC/C=C1/c2ccccc2CS(=O)(=O)c2ccccc21,.,3%,-3,-3%,.,14%
COc1ccccc1CNC(=O)COC(=O)CSc1ccc(C)c(C)c1,-20%,-2%,-1,-1%,.,16%[57.1 µM]
CCC(=O)OCCNc1cc(SCCC(=O)OC)c2nonc2c1[N+](=O)[O-],-1%,-17%,-4,-2%,0%,8.9µM*

# Screening data: PubChem, National Center for Advancing Translational Sciences (NCATS)
